The source of these data is PubChem BioAssay.

The first assay can be described thus: binders of probe aFGF2 on microarray, primary screen, stem cell growth factor project, biochemical, small-molecule microarray, fluorescence 635/667 (AID 1067).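 Further: measures binding of biotinylated aFGF2 protein to printed compounds on slides; z-score merges feature fluorescence and signal-to-noise across triplicate slides.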 Conditions: higher = more signal.
For the compound `CCCC1(C(=O)OC)C=C2C(=C(C)C(=O)C2C)CN1` (stereo not given), the composite z-score was -0.0296.
With `COc1cc(NN2C(C(O)c3ccco3)C=CC3C(=O)N(C)C(=O)C32)cc(OC)c1OC` (stereo not given), the composite z-score came out at 0.083.
Consider `CCCNC(=O)[C@@H]1c2ccccc2C(=O)N(Cc2ccc(OC(F)(F)F)cc2)[C@H]1c1ccc(CO)cc1`, for which the composite z-score turned out to be 0.0295.
As to `C=CC[C@@H](OC(=O)Nc1ccc(OC)cc1)c1ccc(O)c(F)c1`, the composite z-score is -0.141.
On the same count and under the same terms, with `CCCC[C@@H](O)C1=C(COC)C[C@H]2C(=O)N(Cc3ccccc3)C(=O)[C@H]2[C@H]1CO` the figure was -0.0969; with `CC(C)NC(=O)[C@@]1(c2ccc([N+](=O)[O-])cc2)CC(=O)N(C2CCCCC2)[C@@H]1c1ccc(CO)cc1`, 0.0584.
In turn, `CC1CC/C=C\[C@H]2OC34C=CCN(c5ccc(Cl)cc5)C(=O)[C@H]3N(C(C)CO)C(=O)[C@]4(C)C2C(=O)O1` (stereo not given in full) returned a composite z-score of -0.143.
The same measure, in the same setting: the figure for `COc1cc2c(cc1O)C(C1CC1)N(Cc1cccc(OC(F)(F)F)c1)CC2` (stereo not given) is -0.101; for `CC(c1ccccc1)C(O)C1C=CC2C(=O)N(C)C(=O)C2N1Nc1ccccc1` (stereo not given) it is 0.362.
On the same count and under the same terms, with `CCOC(=O)C1=CC[C@@H](c2ccccc2F)N(S(=O)(=O)c2ccc(C)cc2)[C@H]1c1ccccc1` the figure was -0.0253.

Another assay is described as follows: binders of probe aFGF10 on microarray, primary screen, stem cell growth factor project, biochemical, small-molecule microarray, fluorescence 635/667 (AID 1071).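 Further: score merges 667 nm spot intensity and signal to noise from triplicate slides.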 Conditions: higher = more signal.
`CC1CC/C=C\[C@H]2OC34C=CCN(C(C)(C)C)C(=O)[C@H]3N(CCCCCO)C(=O)[C@@H]4C2C(=O)O1` (stereo not given in full): the composite z-score is -0.817.
The same measure, in the same setting: the figure for `COc1cc(NN2C(C(O)c3cc(OC)c(OC)c(OC)c3)C=CC3C(=O)N(C)C(=O)C32)cc(OC)c1OC` (stereo not given) is 0.899.
Same read-out and setting: with `[N-]=[N+]=NCc1ccccc1[C@H]1OC(c2ccc(OCCCO)cc2)=N[C@@]1(Cc1ccccc1N=[N+]=[N-])C(=O)NCC(O)CO` (stereo not given in full) the figure was 0.867; with `C=C(COC)/C(=C/C[C@H](OC(=O)c1ccncc1)c1ccccc1OCCO)c1cc(C(=O)OC)ccc1OC`, 0.67; with `CC(C)=C1C(=O)C(c2ccccc2)=C2CN3C(=O)N(CCc4ccccc4)C(=O)[C@]3(Cc3ccc(C(F)(F)F)cc3)[C@H]21`, -0.122.
In turn, `NCCCCCCNC(=O)[C@@H]1C[C@@H]2C(=O)N[C@@H](CCCCN)C(=O)N2[C@@H]1c1ccc(O)cc1` yielded a composite z-score of 0.469.
Turning to `CC(C)[Si](C#CCCCC#N)(O[C@H](c1ccccc1)c1cn(Cc2ccccc2)nn1)C(C)C`, the composite z-score was 0.335.
As for `CC(C)c1ccc(NN2C(C(O)c3ccc(C#N)cc3)C=CC3C(=O)N(c4ccccc4)C(=O)C32)cc1` (stereo not given), the composite z-score is 1.15.
`COC(=O)[C@]1(CCS(=O)(=O)c2ccccc2)N=C(c2ccc(OCCCO)cc2)O[C@@H]1c1ccccc1N=[N+]=[N-]`: the composite z-score came to 0.898.
Compound `C=C[C@H](C)[C@H](OC(=O)Nc1ccc(SC)cc1)c1ccc(OCCO)cc1` displayed a composite z-score of 0.406.
`Cc1ccc(S[C@]2(C(=O)NCC(F)(F)F)CC(=O)N(Cc3cc(C(F)(F)F)cc(C(F)(F)F)c3)[C@@H]2c2ccc(CO)cc2)cc1` registered a composite z-score of -0.232.
`O=C1OCCC=C[C@H]2OC34C=CCN(c5ccc6ccccc6c5)C(=O)[C@H]3N(CCCO)C(=O)[C@@H]4C12` (stereo not given in full) gave a composite z-score of -0.736.
Take `O=C1O[C@H](c2ccccc2)[C@H](c2ccccc2)N2[C@H]1[C@@H](C(=O)O)[C@]1(C(=O)Nc3ccc(C#CCCO)cc31)[C@H]2c1ccccc1OCCO`: the composite z-score came to 0.21.
Still for that read-out and setting: the figure for `COC(=O)[C@@]1(Cc2ccc(F)cc2)[C@H]2c3cc(C(=O)N4CCCC4)n(CCc4c[nH]c5ccccc45)c3C[C@H]2CN1C(=O)c1ccccc1` is 0.439.
Compound `[N-]=[N+]=Nc1ccccc1C[C@]1(C(=O)N2CCOCC2)COC(c2ccc(OCCCO)cc2)=N1` displayed a composite z-score of 0.261.
On to `C=CCN1C(=O)[C@]2(CCC(=O)OC(C)(C)C)N=C(c3ccc(OCCCO)cc3)O[C@@H]2c2ccccc21`, for which the composite z-score was -0.475.
`O=C1OCCC=C[C@H]2OC34C=CCN(Cn5nnc6ccccc65)C(=O)[C@H]3N(CCCO)C(=O)[C@@H]4C12` (stereo not given in full): the composite z-score is -0.169.
In the case of `COCCOC(=O)N1C(=O)[C@@]2(c3ccccc31)[C@H](c1ccc(O)cc1)N1[C@H](c3ccccc3)[C@H](c3ccccc3)OC(=O)[C@H]1[C@@H]2C(=O)N1CCN(c2ncccn2)CC1`, the composite z-score was determined as 0.644.
The same measure, in the same setting: with `Cc1ccc(S[C@]2(C(=O)NCC(F)(F)F)CC(=O)N(Cc3cc(C(F)(F)F)cc(C(F)(F)F)c3)[C@@H]2c2ccc(CO)cc2I)cc1` the figure was -0.41; with `C#CCN([C@@H](Cc1ccccc1)C(=O)OC)[C@@H](/C=C/C1CC1)[C@H](O)Cc1ccccc1`, -0.181; with `CC(C)C(CO)N1C(=O)[C@@H]2[C@H]3C(=O)OCC=C[C@H]3OC23C=CCN(c2ccc(Cl)cc2)C(=O)[C@@H]13` (stereo not given in full), -0.385.
As to `COC(=O)[C@@]1(Cc2ccc(F)cc2)[C@H]2c3cc(C(=O)N4CCCC4)n(Cc4ccc(C)c(F)c4F)c3C[C@H]2CN1C(=O)c1ccccc1`, the composite z-score is -0.227.
The compound `COc1ccccc1CN1C(=O)c2ccccc2[C@](Cc2ccccc2I)(C(=O)O)[C@@H]1c1ccc(CO)cc1` registered a composite z-score of 1.01.
The same measure, in the same setting: with `COc1ccc([C@H]2OC[C@@H]3C[C@H](Cc4ccccc4)C(=O)N32)cc1` the figure was 0.219; with `COCCOC(=O)N1C(=O)[C@@]2(c3cc(C#CC4(O)CCCCCC4)ccc31)[C@H](c1ccc(O)cc1)N1[C@H](c3ccccc3)[C@H](c3ccccc3)OC(=O)[C@H]1[C@@H]2C(=O)N1CCN(c2ncccn2)CC1`, 0.292; with `CCCC1(C(=O)OC)C=C2C(=C(C)C(=O)C2C)CN1` (stereo not given), -0.0572.
In turn, `COc1cc(NN2C(C(O)c3ccco3)C=CC3C(=O)N(C)C(=O)C32)cc(OC)c1OC` (stereo not given) yielded a composite z-score of 0.27.
In turn, `CCCNC(=O)[C@@H]1c2ccccc2C(=O)N(Cc2ccc(OC(F)(F)F)cc2)[C@H]1c1ccc(CO)cc1` came in with a composite z-score of 0.0505.
As for `C=CC[C@@H](OC(=O)Nc1ccc(OC)cc1)c1ccc(O)c(F)c1`, the composite z-score is -0.97.
As to `CCCC[C@@H](O)C1=C(COC)C[C@H]2C(=O)N(Cc3ccccc3)C(=O)[C@H]2[C@H]1CO`, the composite z-score was 0.58.
Same read-out and setting: with `CC(C)NC(=O)[C@@]1(c2ccc([N+](=O)[O-])cc2)CC(=O)N(C2CCCCC2)[C@@H]1c1ccc(CO)cc1` the figure was 0.817.
In turn, `CC1CC/C=C\[C@H]2OC34C=CCN(c5ccc(Cl)cc5)C(=O)[C@H]3N(C(C)CO)C(=O)[C@]4(C)C2C(=O)O1` (stereo not given in full) yielded a composite z-score of -0.172.
The same measure, in the same setting: the figure for `COc1cc2c(cc1O)C(C1CC1)N(Cc1cccc(OC(F)(F)F)c1)CC2` (stereo not given) is 0.248.
`CC(c1ccccc1)C(O)C1C=CC2C(=O)N(C)C(=O)C2N1Nc1ccccc1` (stereo not given) returned a composite z-score of 0.796.
As to `CCOC(=O)C1=CC[C@@H](c2ccccc2F)N(S(=O)(=O)c2ccc(C)cc2)[C@H]1c1ccccc1`, the composite z-score was determined as 0.765.
